Vaccinia pol inh: inhibitors of vaccinia virus processive DNA synthesis (E9 polymerase) | in vitro processive DNA synthesis, absorbance read-out; stronger effect = lower value | normalized absorbance, % (test concentration not listed) | actives 0.94% (n = 46,000); in the data active means normalized absorbance mostly below about 85%, no sharp cut-off; inactive means mostly above about 86%
* = called active by the depositor. The full list was thinned out, with hits kept by preference.

SMILES	Vaccinia pol inh
COC(=O)CSc1nc(-c2ccccc2)nc2c1CCCC2	104.8
CNC(=O)CN1C(=O)/C(=C/c2ccccc2C)Sc2ccccc21	100.9
Cc1cccc(CN2CCN(C(=O)CC(C)C)CC2)c1	59.3*
Cc1c(C#N)c2nc3c(c(-c4ccccc4)c2n1-c1ccccc1)CCCC3	100.1
CCn1nc(C)cc1C(=O)NN	100.1
CCC(C)NC(=O)c1ccc(Cl)cc1 (configuration not stated)	99.4
COC(=O)NC1CSCC1OC(=O)CCCN1C(=O)c2ccccc2C1=O (configuration not stated)	100.2
O=C(O)CN1C(=O)S/C(=C\c2ccc(Br)cc2)C1=O	93.5
COC(=O)C1=C(C)N(C)C(=O)/C1=C\c1ccccc1	100.0
COc1ccc(-c2nnc(SCc3ccc(F)cc3)n2-c2ccccc2)cc1	99.7
O=C(O)CNS(=O)(=O)/C=C/c1ccccc1	100.4
COc1ccc(OC)c(-c2n(C)c3ccccc3[n+]2C)c1	75.0
NC(N)=Nc1nc(-c2ccccc2)c2ccccc2n1	50.6*
COc1ccc2c(C)cc(SCC#N)nc2c1	83.7*
